Screening results from PubChem BioAssay.
15-hLO inh = inhibitors of human 15-lipoxygenase (ALOX15). Potency, µM (series often up to 57.1 µM), usual class: inhibitors. 1.4% of 74,000 active. P16050. purified 15hLO-1, xylenol orange hydroperoxide absorbance. AID 887; further: nearly all actives have a fitted effect of over 55% in size
Target sequence (P16050 whole entry, looked up): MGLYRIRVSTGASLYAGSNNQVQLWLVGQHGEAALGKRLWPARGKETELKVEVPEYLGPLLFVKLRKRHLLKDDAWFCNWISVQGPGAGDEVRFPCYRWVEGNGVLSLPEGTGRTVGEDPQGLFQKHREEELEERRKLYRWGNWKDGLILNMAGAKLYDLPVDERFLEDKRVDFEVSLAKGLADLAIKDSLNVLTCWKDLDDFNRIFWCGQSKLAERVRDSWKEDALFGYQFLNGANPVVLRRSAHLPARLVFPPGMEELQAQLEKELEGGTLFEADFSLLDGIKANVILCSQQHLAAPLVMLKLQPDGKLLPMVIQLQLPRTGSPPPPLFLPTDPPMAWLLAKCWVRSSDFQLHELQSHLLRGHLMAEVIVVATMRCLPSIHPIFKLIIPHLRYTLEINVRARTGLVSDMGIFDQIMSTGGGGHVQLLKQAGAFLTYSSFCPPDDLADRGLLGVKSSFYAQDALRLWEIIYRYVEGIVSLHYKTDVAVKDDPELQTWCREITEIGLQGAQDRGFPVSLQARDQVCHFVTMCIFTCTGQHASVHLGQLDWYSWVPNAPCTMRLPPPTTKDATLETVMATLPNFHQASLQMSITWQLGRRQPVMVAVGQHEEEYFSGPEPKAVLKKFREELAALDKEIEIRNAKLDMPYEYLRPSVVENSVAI
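40 nM 15hLO-1 + cpd, 15 min RT; start w/ 50 uM AA (final), 6 min RT; stop/detect w/ 200 uM XO + 300 uM Fe(II) in 50 mM H2SO4, 30 min; A573/A405. Buffer 25 mM Hepes pH 7.5, 0.01% Triton X-100. No-enzyme wells as negative control.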
Tau fil binding = binds recombinant human tau filaments. 2% of 71,000 active. recombinant tau filaments, thioflavin S fluorescence, 15 h; filaments grown with octadecylsulfate alongside compound. Potency, µM (highest dose often 57.1 µM). P10636. AID 596;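 further: actives lower thioflavin S fluorescence by blocking filaments or displacing dye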
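His-tagged recombinant human tau (exons 2, 3 and 10 included), 1 uM, was induced to fibrillize by 30 uM sodium octadecylsulfate with compound present. After 15 h at 37 C, thioflavine S fluorescence (ex 450, em 510 nm) was read.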
DNA Pol III inh = blocks replication by bacterial DNA polymerase III holoenzyme. reconstituted DNA polymerase III holoenzyme replication, biochemical. Potency, µM (series often up to 57.1 µM). 0.25% of 71,000 active. AID 603
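Reconstituted *E. coli* holoenzyme (0.35 nM Pol III, 1 nM beta, 154 nM SSB, 2 nM primase) was preincubated with compound for 15 min at RT. Synthesis on 1.4 nM ssM13Gori ran 35 min, then was stopped with PicoGreen/EDTA and read as dsDNA fluorescence.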
TsaE inh = YjeE (TsaE) inhibition, E. coli; Potency, µM; purified YjeE enzyme, qHTS inhibition assay; 0.05% of 71,000 active
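Fluorescence polarization of a BODIPY Texas Red–ADP probe (2 uM) bound to purified YjeE (10 uM) was read after 15 min room-temperature incubation with compounds. Loss of polarization marks inhibitors; ADP serves as titrated control.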
BRCT PPI red = BRCT-phosphoprotein interaction inhibition (red fluorophore); Potency, µM (highest dose often 76.9 µM), actives largely listed as inhibitors; 0.03% of 75,000 active; P38398; BRCT-phosphopeptide binding, red fluorescence polarization
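Rhodamine-labelled pBACH1 10-mer (100 nM) bound to BRCT domain (100 nM) at pH 7.3; compounds incubated 12 min room temperature, polarization read. Free peptide defines full inhibition; unlabelled decapeptide titrated as control.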
BRCT PPI green = inhibitors of human BRCA1 BRCT-phosphoprotein interaction (green fluorophore) | BRCA1 BRCT-phosphopeptide binding, green fluorescence polarization | Potency, µM (top dose mostly 76.9 µM), usual class: inhibitors | 0.05% of 75,000 active
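Fluorescence polarization: His-tagged BRCT (~35 kDa BRCA1 C-terminus, 250 nM) bound to 100 nM fluorescein-labeled phosphorylated 10-aa BACH1 peptide, pH 7.3 phosphate buffer with DTT and Tween 20. Compounds incubated 12 min at room temperature; inhibition read as lowered polarization.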
Large screens that a line does not name were inactive. An excerpt weighted towards active compounds, which were near 3.3% of everything screened. The call rests on the fitted dose curve; in most records, active means well fitted curve in the direction sought with a large enough effect; inconclusive means small, poorly fitted or top-dose-only effect, or another doubt; inactive means no such curve, though single readings can be large; an effect the other way counts as inactive or inconclusive.

O=C1NC(c2ccco2)Nc2ccccc21 (stereo unspecified)	none
Cc1cnc(CNc2ncnc3ccc(-c4ccoc4)cc23)cn1	none
O=C(/C=C/c1ccc(O)cc1)c1ccccc1O	15-hLO inh 10µM (no result: Tau fil binding, DNA Pol III inh, TsaE inh)
O=C(O)[C@H]1CCCC[C@@H]1c1c2ccc(=O)c(O)c-2oc2c(O)c(O)ccc12	15-hLO inh inconclusive, Tau fil binding 4µM, DNA Pol III inh 0.32µM
CC(C)C12CN3CC(C(C)C)(CN(C1)C31C(=O)Nc3ccccc31)C2=O (stereo unspecified)	Tau fil binding 16µM
Cc1ccc(C23CC4CC(CC(NC(=O)N5CCN(C)CC5)(C4)C2)C3)cc1	Tau fil binding 16µM
O=C(O)[C@@H](c1ccccc1)[C@@H](C(=O)O)c1ccccc1	none
Cc1nc(NCCO)c2nc(-c3ccccc3)n(CCN(C)C)c2n1	15-hLO inh 32µM
Oc1ccc(N2CCN(C(c3cccnc3)c3nnnn3Cc3ccccc3)CC2)cc1 (stereo unspecified)	15-hLO inh 13µM
O=C(Nc1ccc2c(c1)OCO2)N1CCOCC1	none
O=C(O)/C=C\c1c2ccc(=O)c(O)c-2oc2c(O)c(O)ccc12	15-hLO inh 1.6µM, Tau fil binding 5µM, DNA Pol III inh 0.1µM, TsaE inh inconclusive, BRCT PPI red inconclusive, BRCT PPI green 6.3µM
COC(=O)COc1ccc(S(=O)(=O)NCCC2=CCCCC2)cc1C	15-hLO inh 6.3µM
O=c1cc(Nc2ccc3c(c2)OCCO3)[nH]c(=O)n1-c1ccc(Br)cc1	none
CC1(C)N=C(N)N=C(N)N1c1cccc(CSc2ccccc2)c1	none
CNc1ccc([N+](=O)[O-])cc1	TsaE inh inconclusive
C[C@H](O/N=C1/[C@H]2O[C@@H]2[C@@H](O)[C@H]2[C@H]1CCn1c(=O)n(-c3ccccc3)c(=O)n12)c1cn([C@H](CO)Cc2ccccc2)nn1	none (no result: Tau fil binding, DNA Pol III inh, TsaE inh)
O=c1c(-c2ccc(F)c(F)c2)nc2cncnc2n1Cc1ccc(F)cc1	Tau fil binding 16µM
CC(C)(C)N1C(=O)[C@H]2[C@H]3[C@H](O)[C@H](O)C/C(=N/NC(=O)OCc4ccccc4)[C@@H]3CC[C@@H]2C1=O	none (no result: Tau fil binding, DNA Pol III inh, TsaE inh)
Cc1cccc(-n2c(=O)[nH]c3c(C(N)=O)nc(C(C)C)nc32)c1	Tau fil binding 16µM
COc1cccc(-c2cncnc2NCc2ccc(OC)cc2OC)c1	none
C#CCCCCCCCCCCCC(O)CC(O)COC(C)=O (stereo unspecified)	none (no result: Tau fil binding, DNA Pol III inh, TsaE inh)
c1ccc(-c2cc(-c3nn4c(-c5ccco5)nnc4s3)c3ccccc3n2)cc1	Tau fil binding 0.63µM
COc1ccc2c(c1)Cc1cc(N=[N+]([O-])c3ccc4c(c3)Cc3cc(OC)ccc3-4)ccc1-2	15-hLO inh 4µM, Tau fil binding 3.2µM
CC(C)(C)C(=O)/C=C(N)/C=C/c1ccccc1	Tau fil binding 25µM
COC(=O)c1c(NC(=O)CN2CCOCC2)sc2c1CCC(C)C2 (stereo unspecified)	none
COc1ccc(NC(=O)Nc2cccs2)cc1OC	15-hLO inh 20µM
N#Cc1c(/N=C/c2ccco2)sc2c1CCCCC2	Tau fil binding 16µM
OC1C=C2CCN3Cc4cc5c(cc4C(C1O)C23)OCO5 (stereo unspecified)	15-hLO inh inconclusive (no result: Tau fil binding, DNA Pol III inh, TsaE inh)
COC(=O)COc1ccc(S(=O)(=O)NCCC2=CCCCC2)cc1	none
CCCN(CCC)c1nc(NC2CCN(C(=O)OCC)CC2)nc(OC)n1	15-hLO inh 32µM
COC(=O)c1ccc(O)c(Sc2cc(C(=O)OC)ccc2O)c1	15-hLO inh 16µM
S=C(c1ccc(-c2ccccc2Cl)o1)N1CCOCC1	15-hLO inh inconclusive, Tau fil binding 16µM
NCCC[C@@H](CC(=O)N[C@@H]1CCCC[C@H]1C(=O)N[C@H](CC(=O)N[C@@H](CCC(=O)O)CC(=O)O)Cc1ccccc1)NC(=O)C[C@H](Cc1c[nH]c2ccccc12)NC(=O)[C@@H]1CCCC[C@H]1N	none (no result: 15-hLO inh, BRCT PPI red, BRCT PPI green)
CCOC(=O)c1cccc(NC(=O)c2cccnc2)c1	none
CCCn1c(C)nc2c(NCCCN(CC)CC)nc(C)nc21	none
CCOC(=O)c1cc(C)[nH]c(=S)c1C#N	15-hLO inh 4µM
CCCCNc1nc(SC)nc2nc[nH]c12	none
Cc1c(/N=C/c2ccco2)n(Cc2ccccc2)c2ccccc12	15-hLO inh inconclusive, Tau fil binding 1.6µM
COC(=O)C/C=C\[C@@H](C)[C@@H]1C=C[C@H](OC(C)=O)[C@H](COC(C)=O)O1	none (no result: Tau fil binding, DNA Pol III inh, TsaE inh)
COC(=O)c1ccc(C(/C=C/[C@@H](C)C(=O)NCc2ccccc2)NC(=O)OCc2ccccc2)cc1 (stereo partly specified)	none
O=c1c(-c2ccc(F)c(F)c2)nc2cncnc2n1Cc1ccccc1Cl	Tau fil binding 7.9µM
CC1=NNC(=S)NCCCN2CCN(CCCNC(=S)NN=C(C)C=NNC(=S)NCCCN3CCN(CCCNC(=S)NN=C1)CC3)CC2	Tau fil binding inconclusive
O=C(O)CCc1ccc(-c2ccccc2)n1-c1cccc(O)c1	15-hLO inh 10µM
CCOc1ccc(NC(C)=O)cc1	none
N#Cc1c(NC(=O)C(F)(F)F)sc2c3c(=O)c4ccccc4c(=O)c=3oc3ccccc3c12	Tau fil binding 4µM
Cc1cc(C(=O)CSCCCn2c(=O)[nH]c3ccccc32)c(C)n1C	15-hLO inh 32µM
N#Cc1c(/N=C/c2cccs2)sc2c1CCC2	Tau fil binding 16µM
Cc1ccc(C)n1NC(=O)c1cccs1	15-hLO inh 16µM
N#CC(=C1CCCC1)c1nc(-c2ccccc2O)cs1	15-hLO inh inconclusive, Tau fil binding 13µM
O=C(/C=C/Nc1ccc(F)c(Cl)c1)c1ccco1	15-hLO inh 25µM
CCN(CC)CCNc1ccc(CO)c2sc3ccccc3c(=O)c12	Tau fil binding 4µM, DNA Pol III inh inconclusive
COc1ccc(S(=O)(=O)N(C)CC(=O)O)cc1C	none (no result: Tau fil binding, DNA Pol III inh, TsaE inh)
Cc1cccc(NC(=O)C2CCN(S(=O)(=O)c3cccc4nsnc34)CC2)n1	none
COc1ccc(OC)c(NC(=O)C2CCCN2C(=O)C2CCC(C)CC2)c1 (stereo unspecified)	Tau fil binding 20µM
CC(C)=CCC/C(C)=C/CO/N=C1/[C@H]2O[C@@H]2[C@@H](O)[C@H]2[C@H]1CCn1c(=O)n(C)c(=O)n12	none (no result: Tau fil binding, DNA Pol III inh, TsaE inh)
CC(C)C12CN3CC(C(C)C)(CN(C1)C3c1ccccc1O)C2=O (stereo unspecified)	none
O=C(NCCN1CCOCC1)c1cc(-c2ccc(O)cc2)on1	none
COCCCn1c2nc3ccccc3nc2c2c(=O)n(Cc3ccc(Cl)cc3)cnc21	none
